Active and inactive are the calls of the source. Rule for the calls: active = hit-call score of the fitted dose curve at least 0.9, where 1 is the maximum; inactive = score below 0.9.
Columns and labels:
[1] = read-out: Matrix Metallopeptidase 9 (MMP9), MMP9 (gene 4318); assay: BSK_KF3CT_MMP9: BioMAP Diversity Plus: KF3CT Assay for Matrix Metallopeptidase 9 (MMP9) Biomarker Activity (AID 2283074); conditions: primary human keratinocytes with fibroblasts; actives raise or lower the signal
Method in brief: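 Keratinocyte plus foreskin fibroblast human primary skin co-culture was dosed with chemical and MMP-9 was quantified by ELISA 24 h later. Bidirectional curve fitting used DMSO as negative control and activity baseline.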

[2] = read-out: urokinase plasminogen activator (uPA), PLAU (gene 5328); assay: BSK_KF3CT_uPA: BioMAP Diversity Plus: KF3CT Assay for urokinase plasminogen activator (uPA) Biomarker Activity (AID 2283075); conditions: primary human keratinocytes with fibroblasts; actives raise or lower the signal
Method in brief: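 Human keratinocyte plus foreskin fibroblast primary co-culture exposed to chemical for 24 h. uPA levels were quantified by ELISA, and activity was fitted bidirectionally against a DMSO negative-control baseline.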

CD40, CD40 (gene 958) [3] = assay: BSK_LPS_CD40: BioMAP Diversity Plus: LPS Assay for CD40 Biomarker Activity (AID 2283076); conditions: primary human HUVEC with PBMC; actives raise or lower the signal
Method in brief: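 Using a multiplexed primary human co-culture (umbilical vein endothelium plus PBMC), CD40 was read by ELISA 24 h after dosing, with cytotoxicity tracked by sulforhodamine B staining of parallel cultures and activity fitted bidirectionally versus DMSO.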

[4] = read-out: E-selectin (Homo sapiens) (UniProt P16581); assay: BSK_LPS_Eselectin: BioMAP Diversity Plus: LPS Assay for Eselectin Biomarker Activity (AID 2283077); conditions: primary human HUVEC with PBMC; actives raise or lower the signal
Method in brief: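 Dose chemical onto LPS-driven HUVEC/PBMC co-culture; after 24 h, run ELISA for E-selectin; fit up- and down-going responses relative to DMSO control.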

[5] = read-out: Interleukin-8 (IL8), CXCL8 (gene 3576); assay: BSK_LPS_IL8: BioMAP Diversity Plus: LPS Assay for Interleukin-8 (IL8) Biomarker Activity (AID 2283078); conditions: primary human HUVEC with PBMC; actives raise or lower the signal
Method in brief: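 In this LPS system, chemical-treated human umbilical vein endothelium/PBMC co-cultures were harvested at 24 h for IL-8 ELISA.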

[6] = BSK_LPS_SRB: Viability Assessment in the BioMAP Diversity Plus: LPS Assay (AID 2283079); conditions: primary human HUVEC with PBMC;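 note: total protein by sulforhodamine B absorbance as a cytotoxicity measure; measured one day after compound addition; fitted in both directions against DMSO so loss or gain of signal counts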
Method in brief: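 Cytotoxicity endpoint in human endothelial–PBMC co-culture: 24 h exposure, then SRB (0.1%) staining, 560 nm read.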

[7] = read-out: Interleukin-1 alpha (IL1a), IL1A (gene 3552); assay: BSK_LPS_IL1a: BioMAP Diversity Plus: LPS Assay for Interleukin-1 alpha (IL1a) Biomarker Activity (AID 2283080); conditions: primary human HUVEC with PBMC; actives raise or lower the signal
Method in brief: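 Primary human HUVEC and PBMC co-culture stimulated with LPS is dosed and harvested at 24 h. Both increases and decreases in ELISA-measured IL-1a are scored relative to DMSO.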

[8] = read-out: Monocyte Chemoattractant Protein-1 (MCP1), CCL2 (gene 6347); assay: BSK_LPS_MCP1: BioMAP Diversity Plus: LPS Assay for Monocyte Chemoattractant Protein-1 (MCP1) Biomarker Activity (AID 2283081); conditions: primary human HUVEC with PBMC; actives raise or lower the signal;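 for AC50: secreted MCP-1 protein quantified by ELISA in culture supernatant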
Method in brief: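 Values derive from bidirectional fitting against DMSO of ELISA-measured MCP-1 in a human primary endothelial and mononuclear cell co-culture, 24 h after chemical addition under LPS activation.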

[9] = BSK_LPS_PGE2: BioMAP Diversity Plus: LPS Assay for Prostaglandin E2 (PGE2) Biomarker Activity (AID 2283082); conditions: primary human HUVEC with PBMC; actives raise or lower the signal
Method in brief: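 Endpoint derived from bidirectional curve fitting versus DMSO of ELISA-measured PGE2 in LPS-stimulated human primary vascular co-culture (HUVEC with PBMC) harvested at 24 h.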

[10] = read-out: Macrophage colony-stimulating factor (MCSF), CSF1 (gene 1435); assay: BSK_LPS_MCSF: BioMAP Diversity Plus: LPS Assay for Macrophage colony-stimulating factor (MCSF) Biomarker Activity (AID 2283083); conditions: primary human HUVEC with PBMC; actives raise or lower the signal
Method in brief: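 Bidirectional fit versus DMSO of ELISA-measured M-CSF in co-cultured human umbilical vein endothelial cells and PBMC, sampled 24 h after dosing.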

[11] = read-out: Tissue Factor, F3 (gene 2152); assay: BSK_LPS_TissueFactor: BioMAP Diversity Plus: LPS Assay for Tissue Factor Biomarker Activity (AID 2283084); conditions: primary human HUVEC with PBMC; actives raise or lower the signal
Method in brief: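 Read-out: CD142 ELISA, 24 h. System: LPS-driven human endothelial/PBMC co-culture. Analysis: up- or down-signal fitted against DMSO.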

[12] = read-out: Tumor necrosis factor (Homo sapiens) (UniProt P01375); assay: BSK_LPS_TNFa: BioMAP Diversity Plus: LPS Assay for Tumour Necrosis Factor alpha (TNFa) Biomarker Activity (AID 2283085); conditions: primary human HUVEC with PBMC; actives raise or lower the signal
Method in brief: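 Primary human vascular co-culture of HUVEC and PBMC; TNFa ELISA 24 h after treatment, analysed as increase or decrease relative to DMSO control.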

[13] = read-out: Vascular cell adhesion molecule 1 (VCAM1), VCAM1 (gene 7412); assay: BSK_LPS_VCAM1: BioMAP Diversity Plus: LPS Assay for Vascular cell adhesion molecule 1 (VCAM1) Biomarker Activity (AID 2283086); conditions: primary human HUVEC with PBMC; actives raise or lower the signal
Method in brief: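 Primary human vascular co-culture (umbilical vein endothelium plus PBMC) stimulated with LPS received chemical; 24 h later VCAM-1 was read by ELISA. Overt cytotoxicity was assessed by sulforhodamine B staining of parallel cultures at the same time point.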

CD40, CD40 (gene 958) [14] = assay: BSK_SAg_CD40: BioMAP Diversity Plus: SAg Assay for CD40 Biomarker Activity (AID 2283088); conditions: primary human HUVEC with PBMC; actives raise or lower the signal
Method in brief: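 Endpoint derived by fitting increases or decreases versus DMSO controls. CD40 is detected by fluorescence ELISA in a human vascular co-culture of endothelium and PBMC at 24 h.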

CD69, CD69 (gene 969) = assay: BSK_SAg_CD69: BioMAP Diversity Plus: SAg Assay for CD69 Biomarker Activity (AID 2283089); conditions: primary human HUVEC with PBMC; actives raise or lower the signal;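 for AC50: cell surface CD69 protein quantified by ELISA with fluorescence detection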
Method in brief: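 ELISA, fluorescence read-out: CD69 on human umbilical vein endothelial cell + PBMC co-culture, 24 h post-dosing. Gain or loss of signal fitted bidirectionally against DMSO baseline.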

[15] = read-out: Monocyte Chemoattractant Protein-1 (MCP1), CCL2 (gene 6347); assay: BSK_SAg_MCP1: BioMAP Diversity Plus: SAg Assay for Monocyte Chemoattractant Protein-1 (MCP1) Biomarker Activity (AID 2283090); conditions: primary human HUVEC with PBMC; actives raise or lower the signal
Method in brief: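 MCP-1 levels in the endothelial–PBMC SAg co-culture were quantified by ELISA at 24 h post-dosing; both increases and decreases versus DMSO scored. Cytotoxicity monitored by SRB total protein in parallel cultures.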

[16] = read-out: E-selectin (Homo sapiens) (UniProt P16581); assay: BSK_SAg_Eselectin: BioMAP Diversity Plus: SAg Assay for Eselectin Biomarker Activity (AID 2283091); conditions: primary human HUVEC with PBMC; actives raise or lower the signal
Method in brief: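 Endpoint values derive from bidirectional fitting relative to DMSO, using ELISA-measured E-selectin in a human vascular co-culture (umbilical vein endothelium plus PBMC) sampled 24 h after dosing.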

[17] = read-out: Monokine induced gamma interferon (MIG), CXCL9 (gene 4283); assay: BSK_SAg_MIG: BioMAP Diversity Plus: SAg Assay for Monokine induced gamma interferon (MIG) Biomarker Activity (AID 2283092); conditions: primary human HUVEC with PBMC; actives raise or lower the signal
Method in brief: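 ELISA readout of MIG/CXCL9; primary human umbilical vein endothelial cells co-cultured with peripheral blood mononuclear cells; 24 h post-dose; gain/loss fit vs DMSO baseline.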

CD38, CD38 (gene 952) = assay: BSK_SAg_CD38: BioMAP Diversity Plus: SAg Assay for CD38 Biomarker Activity (AID 2283087); conditions: primary human HUVEC with PBMC; actives raise or lower the signal
Method in brief: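 Fluorescence ELISA of cell-surface CD38 served as the read-out, with either increase or decrease fitted against DMSO controls. Cells were a human umbilical vein endothelium plus PBMC co-culture under SEB/TSST-1 stimulation, measured 24 h after dosing.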

Measured: AC50

E-selectin (Homo sapiens), sequence (P16581 whole entry, looked up): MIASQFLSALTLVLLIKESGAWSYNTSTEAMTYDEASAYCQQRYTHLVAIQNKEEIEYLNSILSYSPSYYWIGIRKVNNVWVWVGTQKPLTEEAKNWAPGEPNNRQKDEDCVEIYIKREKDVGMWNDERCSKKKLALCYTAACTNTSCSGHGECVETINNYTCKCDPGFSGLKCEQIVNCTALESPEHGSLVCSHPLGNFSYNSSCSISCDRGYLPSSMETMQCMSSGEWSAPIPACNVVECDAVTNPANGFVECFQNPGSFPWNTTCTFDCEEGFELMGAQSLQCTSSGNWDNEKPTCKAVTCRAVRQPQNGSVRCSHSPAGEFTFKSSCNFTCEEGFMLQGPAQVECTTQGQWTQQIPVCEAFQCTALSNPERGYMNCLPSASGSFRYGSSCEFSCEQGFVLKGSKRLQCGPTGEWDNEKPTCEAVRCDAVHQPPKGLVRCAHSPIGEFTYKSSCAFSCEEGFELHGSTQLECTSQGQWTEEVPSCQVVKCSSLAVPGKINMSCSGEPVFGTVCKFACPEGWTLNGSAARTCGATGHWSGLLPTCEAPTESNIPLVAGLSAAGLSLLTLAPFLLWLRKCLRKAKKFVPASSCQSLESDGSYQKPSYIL
Tumor necrosis factor (Homo sapiens), sequence (P01375 whole entry, looked up): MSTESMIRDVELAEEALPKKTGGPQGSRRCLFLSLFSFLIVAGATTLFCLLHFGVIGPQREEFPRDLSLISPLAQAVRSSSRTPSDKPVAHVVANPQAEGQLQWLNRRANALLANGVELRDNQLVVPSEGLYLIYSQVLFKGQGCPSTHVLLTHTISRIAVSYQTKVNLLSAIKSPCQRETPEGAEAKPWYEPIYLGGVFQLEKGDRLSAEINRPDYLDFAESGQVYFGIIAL

Nc1ccn([C@@H]2O[C@H](CO)[C@@H](O)[C@@H]2O)c(=O)n1
active: [16] 8.71 µM
inactive: [1] | [2] | CD40, CD40 (gene 958) [3] | [4] | [5] | [6] | [7] | [8] | [9] | [10] | [11] | [12] | [13] | CD40, CD40 (gene 958) [14] | CD69, CD69 (gene 969) | [15] | [17]

CCCCCCCCCCCCCCO
inactive: [1] | [2] | [9] | [12]
active: CD40, CD40 (gene 958) [3] 36.6 µM | [5] 34 µM | [6] 30.7 µM | [7] 30.2 µM | [8] 31.2 µM | [10] 31.5 µM | [11] 33.3 µM | [13] 29.6 µM | CD38, CD38 (gene 952) 31.1 µM | CD40, CD40 (gene 958) [14] 34.1 µM | CD69, CD69 (gene 969) 30.6 µM | [15] 34.2 µM | [16] 36.3 µM | [17] 39.4 µM

FC(F)(F)C(F)(F)C(F)(F)C(F)(F)C(F)(F)C(F)(F)I
inactive: [1] | [2] | CD40, CD40 (gene 958) [3] | [4] | [5] | [6] | [7] | [8] | [9] | [10] | [11] | [12] | [13] | CD38, CD38 (gene 952) | CD40, CD40 (gene 958) [14] | CD69, CD69 (gene 969) | [15] | [16] | [17]

— PubChem BioAssay (EPA / NIEHS)
